Results reported in paper PMC7862700, “An all-to-all approach to the identification of sequence-specific readers for epigenetic DNA modifications on cytosine”.

Assays:
Assay in all cases: DAPPL (digital affinity profiling via proximity ligation, sequencing); 10 mM Tris-HCl pH 7.5, 50 mM NaCl, 1 mM DTT, 4% glycerol, room temperature, 30 min; GST-TFs on glutathione beads, 16-mer random dsDNA library, 0.1% formaldehyde crosslink after washing; high values mean tight binding
FEV = molecular target: T1, FEV (Homo sapiens, UniProt Q99581 1-238); conditions: protein: recombinant; tags: N-terminal GST; dsDNA, one strand shown
T1 sequence: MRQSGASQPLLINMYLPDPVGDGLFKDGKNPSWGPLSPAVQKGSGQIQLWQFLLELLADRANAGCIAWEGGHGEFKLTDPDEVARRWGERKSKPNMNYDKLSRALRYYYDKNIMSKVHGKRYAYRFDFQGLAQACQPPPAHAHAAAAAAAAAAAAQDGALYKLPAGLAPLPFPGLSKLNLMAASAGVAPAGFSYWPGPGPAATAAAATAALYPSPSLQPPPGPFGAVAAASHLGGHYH
Summary of the method: (§1)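 Pools of DNA-barcoded human transcription factors, expressed in yeast as GST fusions on glutathione beads and combined with a tag-only sample, were incubated with 200 nmole of a 16-mer random double-stranded DNA library. Incubation took 30 min at room temperature in Tris/NaCl/DTT/glycerol buffer and was followed by washing, 0.1% formaldehyde crosslinking, proximity ligation (BsaI/T4 ligase, 1 h, 37 °C), PCR amplification and sequencing on an Illumina NextSeq500. Binding signal is the ratio of a hexamer's read frequency for a factor to its frequency for the tag-only sample.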

ETV5 = ETV5 (Homo sapiens, UniProt P41161 1-510); conditions: protein: recombinant; tags: N-terminal GST; dsDNA, one strand shown
Summary of the method: as §1

HSF1 = HSF1 (Homo sapiens, UniProt Q00613 1-529); conditions: protein: recombinant; tags: N-terminal GST; chain copies: 3; dsDNA, one strand shown
Summary of the method: as §1

SPIC = molecular target: T2, SPIC (Homo sapiens, UniProt Q8N5J4 1-248); conditions: protein: recombinant; tags: N-terminal GST; dsDNA, one strand shown
T2 sequence: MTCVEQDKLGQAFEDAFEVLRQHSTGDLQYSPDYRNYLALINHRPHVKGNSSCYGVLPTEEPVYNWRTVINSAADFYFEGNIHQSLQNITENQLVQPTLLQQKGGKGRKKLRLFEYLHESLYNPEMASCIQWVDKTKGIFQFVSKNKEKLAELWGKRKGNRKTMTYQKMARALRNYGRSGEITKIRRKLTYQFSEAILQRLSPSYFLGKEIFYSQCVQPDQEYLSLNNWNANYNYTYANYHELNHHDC
Summary of the method: as §1

ELF4 = ELF4 (Homo sapiens, UniProt Q99607 1-663); conditions: protein: recombinant; tags: N-terminal GST; dsDNA, one strand shown
Summary of the method: as §1

ELK4 = molecular target: T3, ELK4 (Homo sapiens, UniProt P28324-2 1-405); conditions: protein: recombinant; tags: N-terminal GST; dsDNA, one strand shown
T3 sequence: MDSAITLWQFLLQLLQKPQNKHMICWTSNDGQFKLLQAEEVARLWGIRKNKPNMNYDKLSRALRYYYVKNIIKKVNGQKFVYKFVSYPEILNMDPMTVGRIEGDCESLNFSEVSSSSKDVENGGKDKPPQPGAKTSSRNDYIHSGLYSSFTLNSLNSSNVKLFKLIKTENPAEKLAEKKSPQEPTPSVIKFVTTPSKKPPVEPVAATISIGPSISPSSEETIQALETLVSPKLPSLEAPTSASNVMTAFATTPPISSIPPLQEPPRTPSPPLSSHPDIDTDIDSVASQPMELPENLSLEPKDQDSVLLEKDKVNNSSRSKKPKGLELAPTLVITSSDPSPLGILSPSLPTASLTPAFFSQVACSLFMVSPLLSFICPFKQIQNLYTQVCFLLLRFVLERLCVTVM
Summary of the method: as §1

ETV2 = molecular target: T4, ETV2 (Homo sapiens, UniProt O00321 1-342); conditions: protein: recombinant; tags: N-terminal GST; dsDNA, one strand shown
T4 sequence: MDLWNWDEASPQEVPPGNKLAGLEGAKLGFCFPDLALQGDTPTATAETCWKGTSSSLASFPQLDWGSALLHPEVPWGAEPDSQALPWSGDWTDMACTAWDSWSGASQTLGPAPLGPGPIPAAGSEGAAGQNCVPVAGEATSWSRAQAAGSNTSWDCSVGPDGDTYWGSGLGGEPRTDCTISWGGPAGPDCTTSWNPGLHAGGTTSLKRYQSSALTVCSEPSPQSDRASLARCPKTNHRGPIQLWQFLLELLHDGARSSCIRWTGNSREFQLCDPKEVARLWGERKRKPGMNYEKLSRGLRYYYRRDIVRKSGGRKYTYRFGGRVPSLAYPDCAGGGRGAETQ
Summary of the method: as §1

ELF3 = molecular target: T5, ELF3 (Homo sapiens, UniProt P78545 1-371); conditions: protein: recombinant; tags: N-terminal GST; dsDNA, one strand shown
T5 sequence: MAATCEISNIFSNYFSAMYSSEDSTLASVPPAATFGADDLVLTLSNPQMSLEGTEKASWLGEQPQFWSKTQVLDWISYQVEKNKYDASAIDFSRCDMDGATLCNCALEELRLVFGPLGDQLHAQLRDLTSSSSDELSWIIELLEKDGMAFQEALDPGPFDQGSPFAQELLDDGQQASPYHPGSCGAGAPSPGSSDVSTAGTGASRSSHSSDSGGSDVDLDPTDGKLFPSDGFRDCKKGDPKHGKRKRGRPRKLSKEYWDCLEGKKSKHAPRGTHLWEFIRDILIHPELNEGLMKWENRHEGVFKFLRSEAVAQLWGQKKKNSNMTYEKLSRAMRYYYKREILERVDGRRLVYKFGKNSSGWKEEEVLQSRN
Summary of the method: as §1

CRX = CRX (Homo sapiens, UniProt O43186 1-299); conditions: protein: recombinant; tags: N-terminal GST; dsDNA, one strand shown
Summary of the method: as §1

ETV1 = ETV1 (Homo sapiens, UniProt P50549 1-477); conditions: protein: recombinant; tags: N-terminal GST; dsDNA, one strand shown
Summary of the method: as §1

ERF = molecular target: T6, ERF (Homo sapiens, UniProt P50548 1-548); conditions: protein: recombinant; tags: N-terminal GST; dsDNA, one strand shown
T6 sequence: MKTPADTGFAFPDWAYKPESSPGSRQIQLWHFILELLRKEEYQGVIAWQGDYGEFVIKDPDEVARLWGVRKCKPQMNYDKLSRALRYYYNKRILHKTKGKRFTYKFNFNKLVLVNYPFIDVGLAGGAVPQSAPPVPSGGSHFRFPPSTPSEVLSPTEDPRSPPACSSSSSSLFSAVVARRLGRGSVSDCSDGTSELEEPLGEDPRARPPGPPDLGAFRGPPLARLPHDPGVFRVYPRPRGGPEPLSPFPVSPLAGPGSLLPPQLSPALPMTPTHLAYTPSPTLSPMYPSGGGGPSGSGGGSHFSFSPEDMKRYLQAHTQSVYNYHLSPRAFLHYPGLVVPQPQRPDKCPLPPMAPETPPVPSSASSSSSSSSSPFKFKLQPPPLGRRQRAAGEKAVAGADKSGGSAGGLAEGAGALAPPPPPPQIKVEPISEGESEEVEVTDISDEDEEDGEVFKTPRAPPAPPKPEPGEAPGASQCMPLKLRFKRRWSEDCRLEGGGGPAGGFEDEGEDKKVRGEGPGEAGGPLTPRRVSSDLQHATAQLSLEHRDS
Summary of the method: as §1

ETV3L = molecular target: T7, ETV3L (Homo sapiens, UniProt Q6ZN32 1-361); conditions: protein: recombinant; tags: N-terminal GST; dsDNA, one strand shown
T7 sequence: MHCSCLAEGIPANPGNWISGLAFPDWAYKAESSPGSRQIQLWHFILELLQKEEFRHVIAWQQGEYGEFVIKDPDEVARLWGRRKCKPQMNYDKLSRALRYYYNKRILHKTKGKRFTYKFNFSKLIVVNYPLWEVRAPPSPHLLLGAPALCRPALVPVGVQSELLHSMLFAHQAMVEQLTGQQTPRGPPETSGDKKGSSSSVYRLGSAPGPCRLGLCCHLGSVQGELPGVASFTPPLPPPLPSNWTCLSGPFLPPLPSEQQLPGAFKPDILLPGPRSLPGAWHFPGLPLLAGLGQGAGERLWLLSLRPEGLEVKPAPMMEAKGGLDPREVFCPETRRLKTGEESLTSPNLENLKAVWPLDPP
Summary of the method: as §1

ETS2 = molecular target: T8, ETS2 (Homo sapiens, UniProt P15036 1-469); conditions: protein: recombinant; tags: N-terminal GST; dsDNA, one strand shown
T8 sequence: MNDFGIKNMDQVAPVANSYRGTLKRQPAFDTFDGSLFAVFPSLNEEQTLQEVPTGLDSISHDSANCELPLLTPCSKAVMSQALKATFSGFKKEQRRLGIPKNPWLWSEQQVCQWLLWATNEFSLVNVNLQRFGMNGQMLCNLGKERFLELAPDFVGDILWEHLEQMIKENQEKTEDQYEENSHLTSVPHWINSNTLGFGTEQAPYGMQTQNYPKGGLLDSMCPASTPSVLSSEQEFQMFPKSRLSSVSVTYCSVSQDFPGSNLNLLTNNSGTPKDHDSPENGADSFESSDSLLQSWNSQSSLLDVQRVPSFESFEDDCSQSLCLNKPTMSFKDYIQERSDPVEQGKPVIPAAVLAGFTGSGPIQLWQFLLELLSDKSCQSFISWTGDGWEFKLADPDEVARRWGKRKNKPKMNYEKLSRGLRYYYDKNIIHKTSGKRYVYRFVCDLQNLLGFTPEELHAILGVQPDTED
Summary of the method: as §1

SPDEF = molecular target: T9, SPDEF (Homo sapiens, UniProt O95238 1-335); conditions: protein: recombinant; tags: N-terminal GST; dsDNA, one strand shown
T9 sequence: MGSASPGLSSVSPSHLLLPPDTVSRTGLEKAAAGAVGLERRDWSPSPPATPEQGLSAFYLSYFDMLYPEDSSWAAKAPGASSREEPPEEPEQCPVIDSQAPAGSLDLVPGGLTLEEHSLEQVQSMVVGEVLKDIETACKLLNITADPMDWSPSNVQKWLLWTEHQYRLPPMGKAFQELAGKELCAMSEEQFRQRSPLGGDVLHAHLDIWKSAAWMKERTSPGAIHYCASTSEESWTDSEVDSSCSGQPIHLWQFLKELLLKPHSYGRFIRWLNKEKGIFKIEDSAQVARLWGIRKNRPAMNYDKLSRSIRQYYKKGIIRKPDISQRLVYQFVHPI
Summary of the method: as §1

ETV7 = molecular target: T10, ETV7 (Homo sapiens, UniProt Q9Y603 1-341); conditions: protein: recombinant; tags: N-terminal GST; dsDNA, one strand shown
T10 sequence: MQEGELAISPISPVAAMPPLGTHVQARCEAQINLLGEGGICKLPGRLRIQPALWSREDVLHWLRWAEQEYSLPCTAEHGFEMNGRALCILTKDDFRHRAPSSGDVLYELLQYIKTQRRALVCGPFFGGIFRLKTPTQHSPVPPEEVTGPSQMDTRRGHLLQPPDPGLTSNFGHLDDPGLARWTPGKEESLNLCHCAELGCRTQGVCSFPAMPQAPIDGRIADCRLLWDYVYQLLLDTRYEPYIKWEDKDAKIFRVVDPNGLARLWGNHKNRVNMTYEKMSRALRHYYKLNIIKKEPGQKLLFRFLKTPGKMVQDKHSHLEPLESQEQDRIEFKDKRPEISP
Summary of the method: as §1

ELF5 = molecular target: T11, ELF5 (Homo sapiens, UniProt Q9UKW6-2 1-255); conditions: protein: recombinant; tags: N-terminal GST; dsDNA, one strand shown
T11 sequence: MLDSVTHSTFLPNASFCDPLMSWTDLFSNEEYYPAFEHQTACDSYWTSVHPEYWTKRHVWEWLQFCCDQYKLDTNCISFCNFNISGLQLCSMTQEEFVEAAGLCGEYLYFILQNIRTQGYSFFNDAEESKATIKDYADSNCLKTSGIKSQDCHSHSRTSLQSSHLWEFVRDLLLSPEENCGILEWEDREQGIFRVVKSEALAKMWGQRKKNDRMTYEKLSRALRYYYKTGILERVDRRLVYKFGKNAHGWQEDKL
Summary of the method: as §1

ETV3 = molecular target: T12, ETV3 (Homo sapiens, UniProt P41162-2 1-143); conditions: protein: recombinant; tags: N-terminal GST; dsDNA, one strand shown
T12 sequence: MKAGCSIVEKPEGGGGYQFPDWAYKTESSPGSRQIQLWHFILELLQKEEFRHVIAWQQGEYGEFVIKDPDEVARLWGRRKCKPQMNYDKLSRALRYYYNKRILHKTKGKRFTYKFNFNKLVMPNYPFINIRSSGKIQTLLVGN
Summary of the method: as §1

ETV6 = ETV6 (Homo sapiens, UniProt P41212 1-452); conditions: protein: recombinant; tags: N-terminal GST; dsDNA, one strand shown
Summary of the method: as §1

Sequence of HSF1 (Q00613 whole entry): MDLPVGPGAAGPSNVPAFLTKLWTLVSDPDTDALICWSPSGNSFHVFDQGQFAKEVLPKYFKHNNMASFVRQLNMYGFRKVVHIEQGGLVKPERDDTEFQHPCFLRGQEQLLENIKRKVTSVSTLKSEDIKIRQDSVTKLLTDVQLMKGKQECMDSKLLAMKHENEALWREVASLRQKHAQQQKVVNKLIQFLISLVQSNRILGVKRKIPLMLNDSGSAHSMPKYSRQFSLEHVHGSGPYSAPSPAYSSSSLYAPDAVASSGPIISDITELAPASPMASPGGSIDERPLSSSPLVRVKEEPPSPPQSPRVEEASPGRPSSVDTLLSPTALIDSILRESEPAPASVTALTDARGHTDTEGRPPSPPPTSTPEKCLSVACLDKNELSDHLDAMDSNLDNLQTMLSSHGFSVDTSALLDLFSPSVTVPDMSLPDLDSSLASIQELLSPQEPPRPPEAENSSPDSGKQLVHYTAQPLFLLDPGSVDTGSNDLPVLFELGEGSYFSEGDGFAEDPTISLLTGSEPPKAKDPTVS
Sequence of ETV1 (P50549 whole entry): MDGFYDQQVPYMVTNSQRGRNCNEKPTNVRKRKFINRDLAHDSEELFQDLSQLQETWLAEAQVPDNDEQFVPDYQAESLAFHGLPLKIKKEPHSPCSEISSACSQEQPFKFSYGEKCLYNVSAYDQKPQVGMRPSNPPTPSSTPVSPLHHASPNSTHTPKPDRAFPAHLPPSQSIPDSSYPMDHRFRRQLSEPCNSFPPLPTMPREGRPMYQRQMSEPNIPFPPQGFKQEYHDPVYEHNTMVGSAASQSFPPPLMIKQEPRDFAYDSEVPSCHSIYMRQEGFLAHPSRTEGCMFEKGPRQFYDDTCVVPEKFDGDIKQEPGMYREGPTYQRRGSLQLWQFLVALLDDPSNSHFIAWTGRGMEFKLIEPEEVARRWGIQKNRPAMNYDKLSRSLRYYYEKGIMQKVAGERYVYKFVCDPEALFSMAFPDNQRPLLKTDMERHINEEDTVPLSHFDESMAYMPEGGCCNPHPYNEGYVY
Sequence of ELF4 (Q99607 whole entry): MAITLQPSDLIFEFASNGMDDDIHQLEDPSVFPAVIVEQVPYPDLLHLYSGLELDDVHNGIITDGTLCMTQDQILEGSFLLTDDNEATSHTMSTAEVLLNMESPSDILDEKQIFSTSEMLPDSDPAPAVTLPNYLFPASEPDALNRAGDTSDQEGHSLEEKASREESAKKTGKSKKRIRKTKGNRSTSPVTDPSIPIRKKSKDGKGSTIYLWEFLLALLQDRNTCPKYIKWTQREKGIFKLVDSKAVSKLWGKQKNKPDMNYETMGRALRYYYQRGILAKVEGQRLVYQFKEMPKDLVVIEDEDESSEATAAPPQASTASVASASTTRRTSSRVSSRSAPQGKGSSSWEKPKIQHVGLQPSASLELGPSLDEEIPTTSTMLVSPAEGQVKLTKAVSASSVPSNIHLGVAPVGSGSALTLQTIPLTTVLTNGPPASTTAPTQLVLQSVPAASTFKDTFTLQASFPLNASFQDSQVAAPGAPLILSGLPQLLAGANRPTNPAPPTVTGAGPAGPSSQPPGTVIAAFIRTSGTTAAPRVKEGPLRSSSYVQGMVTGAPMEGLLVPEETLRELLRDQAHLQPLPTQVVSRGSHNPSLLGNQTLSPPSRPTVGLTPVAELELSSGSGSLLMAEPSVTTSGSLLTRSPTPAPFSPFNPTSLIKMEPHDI
Sequence of ETV6 (P41212 whole entry): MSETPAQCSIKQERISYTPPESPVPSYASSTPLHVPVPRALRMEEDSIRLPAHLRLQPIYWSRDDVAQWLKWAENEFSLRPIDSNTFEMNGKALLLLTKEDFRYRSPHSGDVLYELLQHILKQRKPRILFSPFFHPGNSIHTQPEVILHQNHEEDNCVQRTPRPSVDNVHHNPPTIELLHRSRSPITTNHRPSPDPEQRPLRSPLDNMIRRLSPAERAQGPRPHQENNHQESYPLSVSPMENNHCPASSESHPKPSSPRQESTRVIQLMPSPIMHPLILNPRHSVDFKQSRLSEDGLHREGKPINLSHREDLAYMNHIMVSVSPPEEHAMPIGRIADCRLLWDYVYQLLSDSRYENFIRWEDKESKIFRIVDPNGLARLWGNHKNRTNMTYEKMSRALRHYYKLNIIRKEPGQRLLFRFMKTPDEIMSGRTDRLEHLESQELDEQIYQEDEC
Sequence of CRX (O43186 whole entry): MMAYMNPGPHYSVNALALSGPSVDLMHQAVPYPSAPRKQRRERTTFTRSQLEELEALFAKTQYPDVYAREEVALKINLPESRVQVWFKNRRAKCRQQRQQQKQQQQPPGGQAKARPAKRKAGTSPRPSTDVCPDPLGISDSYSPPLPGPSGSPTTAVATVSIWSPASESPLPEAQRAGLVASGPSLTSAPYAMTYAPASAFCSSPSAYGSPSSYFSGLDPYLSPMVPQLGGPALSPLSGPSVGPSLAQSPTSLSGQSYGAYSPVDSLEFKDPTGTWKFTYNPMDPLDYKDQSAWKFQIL
Sequence of ETV5 (P41161 whole entry): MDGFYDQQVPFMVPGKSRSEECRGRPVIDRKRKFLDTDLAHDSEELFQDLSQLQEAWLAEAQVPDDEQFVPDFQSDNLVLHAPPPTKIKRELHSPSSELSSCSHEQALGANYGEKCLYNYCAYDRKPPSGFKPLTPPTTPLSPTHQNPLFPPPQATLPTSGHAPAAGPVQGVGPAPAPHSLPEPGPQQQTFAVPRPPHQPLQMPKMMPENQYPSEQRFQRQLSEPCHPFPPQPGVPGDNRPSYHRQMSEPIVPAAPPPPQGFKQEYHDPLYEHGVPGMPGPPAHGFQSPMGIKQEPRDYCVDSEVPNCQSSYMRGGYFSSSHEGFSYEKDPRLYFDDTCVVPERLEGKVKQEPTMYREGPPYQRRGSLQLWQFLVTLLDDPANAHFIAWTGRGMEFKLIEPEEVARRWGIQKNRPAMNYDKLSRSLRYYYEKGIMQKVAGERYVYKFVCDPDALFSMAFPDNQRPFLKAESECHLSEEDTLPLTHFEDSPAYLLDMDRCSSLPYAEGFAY

Q: Which binding signal (FEV) does the source give for TTAAAG here?
A: 1.17 fold enrichment (6-mer frequency, TF over GST control)

Q: And the binding signal (ETV5)?
A: 1.15 fold enrichment (6-mer frequency, TF over GST control)

Q: What about the binding signal (HSF1) of the same sequence?
A: 1.85 fold enrichment (6-mer frequency, TF over GST control)

Q: What about the binding signal (SPIC) of the same sequence?
A: 1.17 fold enrichment (6-mer frequency, TF over GST control)

Q: And the binding signal (ELF4)?
A: 1.15 fold enrichment (6-mer frequency, TF over GST control)

Q: What about the binding signal (ELK4) of the same sequence?
A: 1.18 fold enrichment (6-mer frequency, TF over GST control)

Q: And the binding signal (ETV2)?
A: 1.12 fold enrichment (6-mer frequency, TF over GST control)

Q: What about the binding signal (ELF3) of the same sequence?
A: 1.26 fold enrichment (6-mer frequency, TF over GST control)

Q: And the binding signal (CRX)?
A: 2.66 fold enrichment (6-mer frequency, TF over GST control)

Q: And the binding signal (ETV1)?
A: 1.15 fold enrichment (6-mer frequency, TF over GST control)

Q: What about the binding signal (ERF) of the same sequence?
A: 1.25 fold enrichment (6-mer frequency, TF over GST control)

Q: And the binding signal (ETV3L)?
A: 1.2 fold enrichment (6-mer frequency, TF over GST control)

Q: And the binding signal (ETS2)?
A: 1.19 fold enrichment (6-mer frequency, TF over GST control)

Q: What about the binding signal (SPDEF) of the same sequence?
A: 1.12 fold enrichment (6-mer frequency, TF over GST control)

Q: What about the binding signal (ETV7) of the same sequence?
A: 1.21 fold enrichment (6-mer frequency, TF over GST control)

Q: What about the binding signal (ELF5) of the same sequence?
A: 1.13 fold enrichment (6-mer frequency, TF over GST control)

Q: What about the binding signal (ETV3) of the same sequence?
A: 1.21 fold enrichment (6-mer frequency, TF over GST control)

Q: And the binding signal (ETV6)?
A: 1.19 fold enrichment (6-mer frequency, TF over GST control)
